The full ranking holds about 33,000 sequences; the median of “E-score (-0.5 to 0.5)” is about -0.013, and the highest 2% start at about 0.3. Shown is part of a subset that was picked to be rich in the highest values.
Biological target: T1, Msn1 (UniProt P22148)
T1 sequence: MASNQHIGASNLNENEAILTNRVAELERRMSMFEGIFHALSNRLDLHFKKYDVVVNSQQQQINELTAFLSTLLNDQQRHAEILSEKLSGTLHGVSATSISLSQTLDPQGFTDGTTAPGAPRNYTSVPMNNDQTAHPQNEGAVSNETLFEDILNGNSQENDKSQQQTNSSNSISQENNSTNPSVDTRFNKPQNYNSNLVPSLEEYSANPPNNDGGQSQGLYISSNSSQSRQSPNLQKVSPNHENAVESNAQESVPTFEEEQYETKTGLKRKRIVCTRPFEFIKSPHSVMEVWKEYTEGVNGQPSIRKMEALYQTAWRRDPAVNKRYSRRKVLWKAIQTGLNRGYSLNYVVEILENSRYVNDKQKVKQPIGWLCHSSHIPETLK
Test: PBM E-score (8-mer binding enrichment) (E-score (-0.5 to 0.5)); higher = stronger / more preferred TF binding
Conditions: protein concentration: 200 nM; construct: GST-full length
Summary of the method: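 Universal all-10-mer Agilent arrays, double-stranded by primer extension on fresh or once-stripped slides, were probed with about 100-200 nM GST-tagged yeast transcription factors made by PURExpress. Fluorescent anti-GST detected bound protein, and masliner normalised the scans. E-scores from the Universal PBM Analysis Suite were given to each ungapped eight-base word pooled with its reverse complement.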

Sequence	PBM E-score
CAGACATG	0.26
AGGCGTAG	-0.189
CAGCAAAA	0.0953
GTGTACAC	0.162
CGGGGACA	0.396
GATTCTAA	0.0481
ATCACAGC	0.053
GGGGCCAC	-0.325
CTTGTCGA	0.0891
TTCCTAAA	0.0739
ACAAAATC	0.352
GCGAGGAC	0.0256
TAGCAGGA	0.0461
ACATTAAT	0.155
ATCGTTTA	0.141
CCCCATAG	-0.15
GAGACATC	0.265
CCTTGCCG	-0.0395
CGATGTAC	0.169
GAAGGGCC	-0.143
AGAGAGAC	-0.0618
AATGGCTA	-0.0496
AGACATAA	0.373
CATATTAA	0.32
AGACATCT	0.29

Sequence	PBM E-score
ATTGGACA	0.445
ATGGGACA	0.429
CCGTTGTA	0.187
AGACAAGG	0.162
TCCGGAAA	0.248
GCGGGTGA	-0.0547
AGCTCTAC	-0.104
AAGTATGC	-0.0157
CACATGTA	0.121
ATGTCAGG	0.158
GCATTTGA	0.051
ATAGACAT	0.428
GTTGTTAA	0.334
GGAGGACA	0.4
CAGACATA	0.366
AGACATAC	0.327
GGAAGAAC	-0.012
ATAAATTG	0.225
AAGGACGG	-0.145
ACCGGACG	-0.0239
AGAGACCT	-0.012
TACGGAGA	-0.0508
GCGACAAC	0.167
ACGACCTA	-0.0056
CTGGACAA	0.43

Sequence	PBM E-score
GCGTCTGA	-0.101
AACAGCGG	-0.0502
AGGTCCCC	-0.299
CTTCCGGA	0.132
GCAAATAC	0.0266
GTCACGGA	0.308
GGAGCGAA	0.0407
CGTGTCCC	0.437
TACGTCCA	0.179
GAAATCTA	-0.139
AAAGGACA	0.445
ACGCTGGG	-0.406
GAGTAATC	-0.128
AACAATAC	0.158
CGTTGTCC	0.413
CCAGCTAG	-0.16
CATGTCGC	0.237
CTTATCTA	0.0318
ACAAATTG	0.301
AAATGTAT	0.28
ATGAGCAT	0.017
GCTTTAGA	-0.0753
CCAGGACG	0.109
CAAATGTA	0.276
CCTAACGC	-0.129

Sequence	PBM E-score
CGGGACCA	-0.152
AATTTCCT	0.0244
CGTACAAA	0.356
AGTGCTCA	-0.229
ACTAGCGA	0.0418
GGATGGAC	0.178
CTAAATGC	0.035
GAATTGTC	0.392
AAGCAAGG	-0.0227
AAAGTCCC	0.344
ACGAGGAC	0.324
AACGTCAG	-0.248
ACACATAA	0.217
CCATGTCA	0.164
AATATGTC	0.478
AAATATAC	0.0952
ATATTCGG	0.11
AGCATGTG	-0.0619
TGTCTAAA	0.38
ACAGGGAC	0.324
ATAAAATC	0.0924
CTGAACTC	-0.0622
TATGTCGA	0.289
AGATGTAA	0.102
CACATTGC	0.115

Sequence	PBM E-score
AATCTAAG	0.00698
GGACATCC	0.475
CCGGGACG	-0.0555
CTCAACGC	-0.267
CCTTGTCC	0.449
CATGGACC	-0.0789
TACCCGTA	-0.0437
ATTTGCGC	0.104
AATAGGAC	0.387
CCCGACAA	0.329
CGGGACGA	0.115
AGAAGCGG	-0.101
GCAGACCA	-0.0683
AGGACAGG	0.28
AGGTCTCG	-0.156
AACAAAAA	0.15
CCCGTCGC	-0.27
GCCTACCA	-0.174
CGACCTGA	0.0583
CACCTGAG	-0.0701
GTACCTGA	0.149
GGACACAC	0.382
ATGACAAC	0.311
TAGACAGA	0.177
GCTTCCAA	-0.0663

Sequence	PBM E-score
GTTACAAA	0.158
CCTGTCCA	0.156
GACAAATC	0.473
AAAATTGG	0.00283
AACAAAGA	0.139
CACCAACG	0.185
AGAGCCGC	-0.0659
AGCTCCAT	-0.251
AGGACTTA	0.36
ACGTCGCT	-0.211
TATGTGAA	-0.121
ACATATCA	0.319
ACTTTGTA	0.129
CGACATCA	0.125
GCGACAAA	0.355
ATTTGTTG	0.177
ACCGGTAA	-0.0138
ACATGTCC	0.48
GCGTCCTA	0.168
CTTAGGAC	0.269
AATGTCTA	0.454
GTGACACA	0.286
AGATTTTG	0.0738
CGGGGACC	-0.1
GTCGGGTA	0.0767

Sequence	PBM E-score
GCCAGTCA	-0.117
ACATTTAG	0.279
GTCAGACA	0.323
CTTCACTA	-0.0698
AGAATGTA	0.167
GGGTCCCA	-0.216
CACACTGG	-0.259
ACAGTGCG	-0.181
CCGCCAGG	-0.117
CAGGTGAA	0.0265
GTTGAGGA	-0.00729
CCCAAGGG	-0.22
ACCTAAGG	-0.14
CGCTACAC	-0.231
CAAACGAG	0.099
AGGTACAC	0.139
GGTGGAGA	-0.396
TATAATCA	0.169
CTGCTACC	-0.0604
GCTGGACA	0.276
AGCACCAA	0.0195
CGCTGACG	-0.24

— the supplement of paper PMC3334620
